From PubChem BioAssay (NCATS)
Results filed as inconclusive are left out. Active and inactive are the calls of the source. The call rests on the fitted dose curve; in most records, active means well fitted curve in the direction sought with a large enough effect; inconclusive means small, poorly fitted or top-dose-only effect, or another doubt; inactive means no such curve, though single readings can be large; an effect the other way counts as inactive or inconclusive.

molecular target: Guanine nucleotide-binding protein G(i) subunit alpha-1 (Homo sapiens) (UniProt P63096); experiment: qHTS Assay for Inhibitors of RGS12 GoLoco Motif Activity (Green Fluorophore) (AID 879); settings: Galphai1/FITC-RGS12 GoLoco peptide, fluorescence polarization; series mostly up to 57.1 µM; activity, negative = inhibition: at the top concentration;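 further: 0% = labeled peptide with Gαi1 and full inhibition = labeled peptide alone without protein; negative values mean loss of peptide binding seen as reduced polarization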
Sequence (P63096 whole entry, looked up): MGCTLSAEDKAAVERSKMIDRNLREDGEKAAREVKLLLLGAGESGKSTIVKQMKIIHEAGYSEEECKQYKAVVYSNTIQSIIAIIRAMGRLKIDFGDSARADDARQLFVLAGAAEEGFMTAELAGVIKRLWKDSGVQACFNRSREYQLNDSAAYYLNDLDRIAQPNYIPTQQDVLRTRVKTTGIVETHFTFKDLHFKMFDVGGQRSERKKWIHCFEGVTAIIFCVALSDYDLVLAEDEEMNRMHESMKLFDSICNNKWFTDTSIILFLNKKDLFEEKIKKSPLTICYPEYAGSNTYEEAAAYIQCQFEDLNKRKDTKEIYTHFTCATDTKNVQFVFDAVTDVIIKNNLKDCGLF
Outline: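 A drop in FITC polarization marked displacement of the FITC-tagged RGS12 GoLoco peptide (10 nM) from Gαi1 (50 nM). Compounds were incubated 10 min at room temperature in Tris pH 7.5 buffer containing 150 mM NaCl, 0.1 mM GDP and 0.05% NP40; unlabeled peptide titration served as control.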

SMILES	activity, negative = inhibition
C[C@@H]1O[C@H](C[N+](C)(C)C)CS1	-4.1% (inactive)
NC(N)=NOCC[C@H](N)C(=O)O	-8.21% (inactive)
O=C1C=CC(=O)C=C1	-5.16% (inactive)
NNC(N)=O	-12.4% (inactive)

molecular target: Cytochrome P450 3A4 (Homo sapiens) (UniProt P08684); experiment: qHTS Assay for Inhibitors and Substrates of Cytochrome P450 3A4 (AID 884); settings: recombinant CYP3A4, Luciferin-PPXE luminescence; series mostly up to 57.1 µM; activity change, negative = inhibition: at the top concentration; further: nearly all actives have a fitted effect of over 50% in size; further: potency means the concentration at half of the fitted maximal effect; on activity change, negative = inhibition: on the % scale 0 is the no-effect control and ±100 the full control effect
Sequence (P08684 whole entry, looked up): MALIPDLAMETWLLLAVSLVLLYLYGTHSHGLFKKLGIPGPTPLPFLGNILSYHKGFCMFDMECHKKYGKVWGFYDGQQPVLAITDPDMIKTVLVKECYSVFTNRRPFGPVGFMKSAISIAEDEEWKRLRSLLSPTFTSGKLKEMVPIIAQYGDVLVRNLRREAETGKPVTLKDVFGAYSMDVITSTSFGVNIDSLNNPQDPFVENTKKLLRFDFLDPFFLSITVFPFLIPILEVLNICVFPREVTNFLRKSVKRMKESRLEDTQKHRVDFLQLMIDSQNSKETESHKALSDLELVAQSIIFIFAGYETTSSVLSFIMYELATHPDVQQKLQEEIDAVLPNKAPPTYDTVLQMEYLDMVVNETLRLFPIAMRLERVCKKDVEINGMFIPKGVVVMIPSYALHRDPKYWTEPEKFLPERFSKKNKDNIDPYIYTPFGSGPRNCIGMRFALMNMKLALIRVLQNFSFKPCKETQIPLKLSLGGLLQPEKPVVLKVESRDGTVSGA
Outline: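 Luminescent readout of luciferin produced by CYP3A4 (20 nM) dealkylation of Luciferin-PPXE, 25 uM (its KM). NADPH-driven reaction ran 60 min at RT after 10 min compound preincubation; data scaled to 57 uM ketoconazole as 100% inhibition.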

SMILES	activity change, negative = inhibition	Potency
CC(C)CCON=O	1.31% (inactive)	
[O]=[Cd]	-8.8% (inactive)	
COC1=CC(=O)O[C@@H](/C=C/c2ccccc2)C1	-1.62% (inactive)	
ClCC1CO1 (stereo not given)	2.53% (inactive)	
S=C=S	-10.8% (inactive)	
CC(C)(C)c1cc(O)ccc1O		inactive
O=C1CCO1	-12% (inactive)	
ClC=C(Cl)Cl	-5.19% (inactive)	
O=C/C=C/c1ccccc1		inactive
[O]=[Cr](=[O])([OH])[O][Cr](=[O])(=[O])[OH]		inactive
O=[N+]([O-])c1ccc(F)c([N+](=O)[O-])c1	-28.5% (inactive)	
CCCCCl	-4.48% (inactive)	
O=Cc1ccco1	7.85% (inactive)	
O=CC=O	-13.1% (inactive)	
CCOC(=O)c1ccccc1C(=O)OCC		inactive
O=[N+]([O-])c1ccccc1	-9.1% (inactive)	
O=C(O)C(Cl)(Cl)Cl		inactive
O=C1C=CC(=O)C=C1	11.1% (inactive)	
ClC(Cl)(Cl)Cl		inactive
Clc1ccccc1Cl	-2.73% (inactive)	
C[C@H]1CCC[C@H](O)CCCCCc2cc(O)cc(O)c2C(=O)O1		3.98 µM (active)
C[C@H]1CC[C@@H]2[C@@H](C)[C@H]3[C@H](C[C@H]4[C@@H]5CC=C6CC(O[C@@H]7O[C@H](CO)[C@H](O)[C@H](O[C@@H]8O[C@H](CO)[C@@H](O)[C@H](O)[C@H]8O)[C@H]7O[C@H]7O[C@@H](C)[C@H](O)[C@@H](O)[C@H]7O)CC[C@]6(C)[C@H]5CC[C@]34C)N2C1 (stereo not given in full)	12.7% (inactive)	
CCCCCCCCOC(=O)c1ccccc1C(=O)OCCCCCCCC	-42.9% (inactive)	
NNC(N)=O	-10.6% (inactive)	
Oc1cc(Cl)c(Cl)cc1Cl	-9.43% (inactive)	

molecular target: Cytochrome P450 3A4 (Homo sapiens) (UniProt P08684); experiment: qHTS Assay for Activators of Cytochrome P450 3A4 (AID 885); settings: recombinant CYP3A4, Luciferin-PPXE luminescence, 60 min; series mostly up to 57.1 µM; activity change, positive = activation: at the top concentration; further: nearly all actives have a fitted effect of over 65% in size
Outline: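 Human CYP3A4 dealkylates Luciferin-PPXE to luciferin, which luciferase detection converts to light. Substrate was at its KM (25uM), buffer 200mM KPO4, reaction 60 min at RT.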

SMILES	activity change, positive = activation	outcome
O=C1C2CC=CCC2C(=O)N1SC(Cl)(Cl)Cl (stereo not given)	-88.1% (inactive)	
CC(C)Nc1ccc(Nc2ccccc2)cc1	-47.8% (inactive)	
C[C@]12CCC(=O)C[C@@H]1CC[C@@H]1[C@@H]2CC[C@]2(C)[C@@H](O)CC[C@@H]12	-54.7% (inactive)	
C=CCN=C=S	-73.8% (inactive)	
COc1ccc2c(c1OC)C(=O)OC2C1c2cc3c(cc2CCN1C)OCO3 (stereo not given)		inactive
C[C@H]1CCC[C@H](O)CCCCCc2cc(O)cc(O)c2C(=O)O1	-95.5% (inactive)	
